Bioassay records from PubChem.
This is a sample that favours compounds with a hit; in the whole collection about 3.5% have one here.
MITF primary = MITF inhibitors, primary screen, biochemical, AlphaScreen, human; Microphthalmia-associated transcription factor (Homo sapiens), O75030; AlphaScreen MITF homodimerization, bead proximity signal; inhibition, % at 2.6 µM; actives 0.91% (n = 650,000); AID 1259374, 2018; in the data active means inhibition above about 50%;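 further: 0% = vehicle wells with protein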
GPR151 activ = activators of human GPR151, primary screen, cell-based, PathHunter beta-arrestin, luminescence; PathHunter beta-arrestin GPR151 cells; activation, % at 11.2 µM; actives 1% (n = 650,000); AID 1508602, 2020; in the data active means activation above about 4.9%;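 further: 0% = median of compound wells and 100% = cells with positive control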
FBW7 act = FBW7 E3 ligase activators, primary screen, biochemical, AlphaScreen, human. F-box/WD repeat-containing protein 7 (Homo sapiens), Q969H0. AlphaScreen FBW7–phospho-cyclin E peptide binding, activator screen. normalized activity (activation), % at 26.1 µM. actives 0.13% (n = 650,000); in the data active means normalized activity above about 1.9%;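 further: purified mutant Fbw7 with reduced substrate affinity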
Target sequence (Q969H0 whole entry, looked up): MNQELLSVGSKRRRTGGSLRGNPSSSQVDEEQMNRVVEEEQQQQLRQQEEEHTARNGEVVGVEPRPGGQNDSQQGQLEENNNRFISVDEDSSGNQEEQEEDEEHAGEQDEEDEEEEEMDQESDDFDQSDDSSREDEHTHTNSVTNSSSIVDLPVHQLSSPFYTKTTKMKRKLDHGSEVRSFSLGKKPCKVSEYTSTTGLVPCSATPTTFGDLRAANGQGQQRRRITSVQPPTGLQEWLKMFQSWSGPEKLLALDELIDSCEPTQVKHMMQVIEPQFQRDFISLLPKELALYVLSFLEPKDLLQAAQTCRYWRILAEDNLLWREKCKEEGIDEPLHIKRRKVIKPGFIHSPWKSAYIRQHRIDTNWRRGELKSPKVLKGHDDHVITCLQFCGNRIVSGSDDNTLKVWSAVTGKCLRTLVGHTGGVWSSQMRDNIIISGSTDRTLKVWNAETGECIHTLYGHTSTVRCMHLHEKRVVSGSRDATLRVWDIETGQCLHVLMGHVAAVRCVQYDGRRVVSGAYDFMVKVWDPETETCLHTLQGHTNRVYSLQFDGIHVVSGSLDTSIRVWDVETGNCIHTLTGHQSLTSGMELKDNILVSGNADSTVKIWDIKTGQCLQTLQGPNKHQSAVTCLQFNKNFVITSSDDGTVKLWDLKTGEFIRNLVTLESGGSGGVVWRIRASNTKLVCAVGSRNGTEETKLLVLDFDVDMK
TEAD-YAP inh = TEAD-YAP interaction inhibition, primary screen, TEAD-YAP interaction inhibitor project, luminescence, HEK-TIYL cells; actives 1.4% (n = 640,000); inhibition, % at 9.12 µM; TEAD-Gal4/YAP UAS-luciferase luminescence; AID 1259422, 2018; in the data active means inhibition above about 32%;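 further: 0% = median of test compound wells and 100% = reference inhibitor wells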
* marks the source's active call; other numbers are inactive results.

How did CC(=O)N1c2ccc(-c3csc(NC(=O)c4ccncc4)n3)cc2CC1C (stereo unspecified) do in these assays?
MITF primary: -9; GPR151 activ: 0; FBW7 act: 0; TEAD-YAP inh: 68*

What do the screens show for `CC(=O)c1ccc(-c2cc(F)cc3c2OC(CNC(=O)/C=C/c2cccnc2)C3)s1` (stereo unspecified)?
MITF primary: 0; GPR151 activ: -1; FBW7 act: 0; TEAD-YAP inh: 33*

How did COC(=O)COc1ccc(NC(=O)c2ccc(C(C)(C)C)cc2)cc1 do in these assays?
MITF primary: -22; GPR151 activ: -1; FBW7 act: 0; TEAD-YAP inh: 43*

What do the screens show for `COc1ccc(N2CCN(CC(O)c3ccc4c(c3)CCN4C(C)=O)CC2)cc1` (stereo unspecified)?
MITF primary: 5; GPR151 activ: -1; FBW7 act: 0; TEAD-YAP inh: 4

What do the screens show for `Cc1cccc(NC(=O)C(C)N2Cc3ccccc3C2=O)n1` (stereo unspecified)?
MITF primary: 5; GPR151 activ: 2; FBW7 act: 0; TEAD-YAP inh: 5

What do the screens show for `O=C(Cn1cccc1)NCc1ccc(F)cc1`?
MITF primary: 3; GPR151 activ: 0; FBW7 act: 0; TEAD-YAP inh: -13

How did OCC1CCCN1c1nc(NCc2cccnc2)c2ncn(-c3ccccc3)c2n1 (stereo unspecified) do in these assays?
MITF primary: -2; GPR151 activ: 2; FBW7 act: 0; TEAD-YAP inh: 44*

What do the screens show for `COc1cc(OC)cc(C(=O)N/N=C(\C)CC(=O)Nc2cccc(C)c2C)c1`?
MITF primary: -8; GPR151 activ: 2; FBW7 act: 0; TEAD-YAP inh: 50*

Results for O=C(COc1ccc(Cl)cc1)Nc1ccc(Cl)cn1 ?
MITF primary: 14; GPR151 activ: 0; FBW7 act: 0; TEAD-YAP inh: -31

Results for Cn1c(=O)c(=O)n(C)c2cc(S(=O)(=O)N3CCc4ccccc43)ccc21 ?
MITF primary: 14; GPR151 activ: 0; FBW7 act: 0; TEAD-YAP inh: -3

What do the screens show for `O=C1CCCN1CCCNc1nc(-c2ccccc2)nc2c1ncn2-c1ccccc1`?
MITF primary: 2; GPR151 activ: 3; FBW7 act: 0; TEAD-YAP inh: 33*

What do the screens show for `Nc1nc(NCCOc2ccccc2)cc(-c2ccccc2)n1`?
MITF primary: 19; GPR151 activ: 1; FBW7 act: 0; TEAD-YAP inh: 41*

What do the screens show for `Cn1c(=NC(=O)c2ccc(S(=O)(=O)N3CCCC3)cc2)sc2cc([N+](=O)[O-])ccc21`?
MITF primary: 6; GPR151 activ: 0; FBW7 act: 0; TEAD-YAP inh: 0

What do the screens show for `Cc1ccccc1N(C)S(=O)(=O)c1nnc(NC(=O)c2ccccc2F)s1`?
MITF primary: 10; GPR151 activ: 1; FBW7 act: 0; TEAD-YAP inh: -1

How did COc1ccc(CN2CCN(c3ccccn3)CC2)c(OC)c1OC do in these assays?
MITF primary: 41; GPR151 activ: 1; FBW7 act: 0; TEAD-YAP inh: 1

How did O=S1(=O)CCC(NC(=S)Nc2ccc(OC(F)F)cc2)C1 (stereo unspecified) do in these assays?
MITF primary: -8; GPR151 activ: 0; FBW7 act: 0; TEAD-YAP inh: 41*

What do the screens show for `Fc1ccccc1-c1cnn2c(NCCc3ccccn3)ccnc12`?
MITF primary: -14; GPR151 activ: -3; FBW7 act: 0; TEAD-YAP inh: 72*

Results for COc1ccc(/C=N\NC(=O)C2=NNC(=O)C2C)cc1 (stereo unspecified) ?
MITF primary: 7; GPR151 activ: -1; FBW7 act: 0; TEAD-YAP inh: 36*

How did O=C(OCc1ccccc1Cl)c1ccccc1[N+](=O)[O-] do in these assays?
MITF primary: 6; GPR151 activ: 0; FBW7 act: 0; TEAD-YAP inh: 6

What do the screens show for `Cc1cc(S(=O)(=O)O)c(C(C)C)cc1N`?
MITF primary: 22; GPR151 activ: -1; FBW7 act: 4.1*; TEAD-YAP inh: 8

Results for COc1ccc(C[C@@H]2NC(=O)[C@H]3CN(Cc4ccc(C)cc4)CCN3C2=O)cc1 ?
MITF primary: 9; GPR151 activ: -1; FBW7 act: 1; TEAD-YAP inh: -8

What do the screens show for `O=S(=O)(c1ccc2c(c1)CCCC2)N1CCN(c2cc(N3CCCC3)ncn2)CC1`?
MITF primary: 16; GPR151 activ: 0; FBW7 act: 1; TEAD-YAP inh: 0

What do the screens show for `CC(=O)N1c2ccccc2NC2=C(C(=O)CCC2)C1c1cccc(Br)c1` (stereo unspecified)?
MITF primary: -11; GPR151 activ: -1; FBW7 act: 0; TEAD-YAP inh: 37*

What do the screens show for `CCC1=NS(=O)(=O)c2ccccc2N1`?
MITF primary: -2; GPR151 activ: 1; FBW7 act: 0; TEAD-YAP inh: 2

Results for COc1cc(-c2c3cc(O)c(=O)cc-3oc3cc(O)c(O)cc23)ccc1C ?
MITF primary: 106*; GPR151 activ: -1; FBW7 act: 0; TEAD-YAP inh: 3

Results for Cc1ccc(C(=O)Nc2ccc3c(c2)OCCO3)c(C)c1 ?
MITF primary: 2; GPR151 activ: -5; FBW7 act: 0; TEAD-YAP inh: 89*

Results for COc1ccccc1-n1c(SCC(=O)Nc2cccc(F)c2)nnc1-c1cccnc1 ?
MITF primary: 4; GPR151 activ: -1; FBW7 act: 0; TEAD-YAP inh: 46*

Results for CCN1/C(=C/c2ccc3cc(NC(C)=O)ccc3[n+]2CC)Sc2ccccc21 ?
MITF primary: 6; GPR151 activ: 0; FBW7 act: -1; TEAD-YAP inh: 52*

How did C/C(=C\C(=O)O)C(=O)Nc1ccc(N2CCOCC2)cc1 do in these assays?
MITF primary: 53*; GPR151 activ: -1; FBW7 act: 0; TEAD-YAP inh: 1

What do the screens show for `COc1ccc(N2C(N)=C(C#N)C(c3ccsc3)C3=C2CCCC3=O)c(OC)c1` (stereo unspecified)?
MITF primary: 9; GPR151 activ: -1; FBW7 act: 1; TEAD-YAP inh: 16

Results for CCCCOc1ccc(-c2cnc(S(C)(=O)=O)nc2)cc1 ?
MITF primary: 0; GPR151 activ: 2; FBW7 act: 0; TEAD-YAP inh: 46*

What do the screens show for `Cc1ccc(NC(=O)c2ccc(Cl)cc2Cl)nc1`?
MITF primary: -4; GPR151 activ: -4; FBW7 act: 0; TEAD-YAP inh: 35*

How did CC(=O)N1c2ccccc2NC2=C(C(=O)CC(c3cccc([N+](=O)[O-])c3)C2)C1c1ccc(C)cc1 (stereo unspecified) do in these assays?
MITF primary: -7; GPR151 activ: -1; FBW7 act: 0; TEAD-YAP inh: 2

What do the screens show for `CCC(C)C(=O)N1CCCC(c2nc(-c3cccc(OC)c3)no2)C1` (stereo unspecified)?
MITF primary: -4; GPR151 activ: -2; FBW7 act: 0; TEAD-YAP inh: 61*

How did COc1cccc(-c2cnn3c(N4CCCCC4CCO)ccnc23)c1 (stereo unspecified) do in these assays?
MITF primary: -4; GPR151 activ: 1; FBW7 act: 0; TEAD-YAP inh: 14
